The test system of the first assay is PXR homodimer (NR concentration 270 nM). Kind of assay: PBM binding z-score (relative to random genomic background probes); higher = stronger binding; sequences stand for … in GC…GCGATTGACAGCGTAGAATGAAGG
In a few lines:
(§1)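 Probes were double-stranded and carried 34-nt variable regions with direct-repeat seeds, single-nucleotide variants, half-site ablations and random human genomic background sequences, printed on custom Agilent 4×180K protein-binding microarrays. Arrays were incubated 1 h with ligand-free nuclear receptor dimers in PBS pH 7.4, 2% milk, 0.02% Triton X-100, 1 mM DTT, 0.2 mg/mL BSA and 0.4 mg/ml salmon testes DNA. Antibodies against each partner (one per run) detected binding, and scanned fluorescence was regression-normalized. Binding z-scores use the random background probes as reference.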
In the case of TCGAGTAGGTTAGGGGCATTCACAATGGCGTCGA, the PBM binding z-score was determined as 0.107.
TCAAATAGGTAAACAGGTGAAAGTCCGTAAGTTA gave a PBM binding z-score of 0.0929.
Still for that read-out and setting: the result for CTACCAAGGTGAACAAGGTCGGTGATTACTATTC reads 0.00939.
As for GCATATAGGTAATACAAGGTGAATGTCCGATTGT, the PBM binding z-score worked out at 0.012.
Still for that read-out and setting: the result for CATCAAAGTTCAAGGTAACGTAACAGAAAGCAGC reads 2.76; that for ATATGTAGGTTAGCTGGGATCATTCAGACTAGGC, 0.543.
ACTTACGGTTCAACGAGGTTATAGCACGCGTATA gave a PBM binding z-score of 6.85.
For the sequence CCTACTCGGCCAAAGGTCATTGATTCCAATGCTC, the PBM binding z-score was 2.54.
On the same count and under the same terms, to CCTAGTTGGTCAGGAGGTGACACACCGGATATGA belongs 0.895; to TGACCAAGGTGAAGGTCGTTGATCCCTCTGTAGA, -0.313; to GGAACGAGGGCATACGAGTTGATAGCATGGCGAT, 0.351.
For the sequence TCTATTAGTTGAAGGGCGACCGACGAGTCCGTTT, the PBM binding z-score came out at 0.886.
As to TCTTGTAGATCAAGCAGGTTGAGAAAGCCTGAGT, the PBM binding z-score is -0.29.
With ACAGACAGGTGATGAATGTAACTCAGGCTATCAT, the PBM binding z-score is -0.0195.
Same read-out and setting: the result for AGAATGAGGTTACCACAGATCAGGGAAACGCTTG reads 0.472; that for ACAGACAGGTGAGGAAGGTAACTCAGGCTATCAT, -0.158.
On the same count and under the same terms, to GATACAGGGTCAAGCCCAGAGTACGCGTATTGAT belongs 0.125.
Still for that read-out and setting: to CCTTACGGGTCAAGGCTATAGCACGGGTGGTACG belongs -0.208; to CCTAGTTGGTCAGTAGGTCACACACCGGATATGA, 0.364.
On to AATCGGAGGACAAAGGTCAGAGCTACGCCAGTGA, for which the PBM binding z-score was determined as 0.501.
Still for that read-out and setting: the result for CAAACTAGGTCAAGAGGACAAAGTCCGCTTCCCG reads 0.291; that for CCTAGCAGGCCAGGGTCATTCAAGCATTTCGCTT, -0.0887.
Sequence CCTCCTGGGCCAAGGTCATTGATCAGTCAAAGCA registered a PBM binding z-score of 0.83.
The same measure, in the same setting: the result for ATCTCTGGGTAAAGTTCAGTGAAAGATCGATAGA reads 1.91; that for CTCGAAAGGTTGTGCTCAGGTGAGTATACCAAAC, -0.0824.
Turning to ATCGAAAGGTCGTGAGGTGAGTATTCAGAAAGGC, the PBM binding z-score stood at 0.136.
In the case of AGAATGAGGTTACCAACGATCAGGGAAACGCTTG, the PBM binding z-score was -0.0709.
The same measure, in the same setting: the result for TCATCTAGGTAAAAGGTGAAAGTCGGTGTGGTAA reads 0.241; that for TCTAGCAGGCCAGAGGGTCTCTCAAGAGGTACGG, -1.12; that for CAAACTAGGTCACCGGAAGGTCACAGTCCGCATG, 1.29.
ATCTCTAGGAAAAAGTTCAGTGAATCCCGAGGAT displayed a PBM binding z-score of 0.888.
The sequence TCTAGTTGGTTAAAGGTCACACACTCGAAATGCG registered a PBM binding z-score of 1.86.
On the same count and under the same terms, the result for CGTCGAAGGTCAAGGTCAGTGAAAGAGACTCGAA reads 0.957; that for CCGACTGGGGCAAGGTTACCAGAACGCACAGCCA, 0.151; that for TCTTGTAGATCAAAGGTGAAGAAAGCCGAAGCCT, -0.554.
ATATGTAGGTTAGCTGGGGTCATTCGGACTAGGC displayed a PBM binding z-score of 5.39.
The same measure, in the same setting: to TCTCGGAGGACTCGAAGGTCAGAGCTTTCCAGAG belongs -0.316; to CCGAGTAGGTGATGGGGCATTCAGGCAACGGTGA, -0.379; to TCGAGTAGGGTAGGGGCATTCAGAATGGCGTCGA, 0.395.
Same read-out and setting: to TCATATACGTAAAAGGTGAAAGTCGGTGTGGTAA belongs 0.642.

The subject of the next assay is RARa:RXR (NR concentration 270 nM, RXRa partner concentration 90 nM). The assay is described as above. In a few lines:
as §1
In turn, TCGAGTAGGTTAGGGGCATTCACAATGGCGTCGA showed a PBM binding z-score of 0.506.
The same measure, in the same setting: the result for TCAAATAGGTAAACAGGTGAAAGTCCGTAAGTTA reads 1.16; that for CTACCAAGGTGAACAAGGTCGGTGATTACTATTC, 1.11; that for GCATATAGGTAATACAAGGTGAATGTCCGATTGT, 0.602.
In turn, CATCAAAGTTCAAGGTAACGTAACAGAAAGCAGC yielded a PBM binding z-score of 3.44.
ATATGTAGGTTAGCTGGGATCATTCAGACTAGGC registered a PBM binding z-score of 0.547.
The same measure, in the same setting: the result for ACTTACGGTTCAACGAGGTTATAGCACGCGTATA reads 3.55; that for CCTACTCGGCCAAAGGTCATTGATTCCAATGCTC, 5.95.
In turn, CCTAGTTGGTCAGGAGGTGACACACCGGATATGA returned a PBM binding z-score of 0.496.
In turn, TGACCAAGGTGAAGGTCGTTGATCCCTCTGTAGA had a PBM binding z-score of 1.8.
On the same count and under the same terms, the result for GGAACGAGGGCATACGAGTTGATAGCATGGCGAT reads 0.371; that for TCTATTAGTTGAAGGGCGACCGACGAGTCCGTTT, 0.0781.
TCTTGTAGATCAAGCAGGTTGAGAAAGCCTGAGT registered a PBM binding z-score of -0.172.
Still for that read-out and setting: the result for ACAGACAGGTGATGAATGTAACTCAGGCTATCAT reads 0.181.
The same measure, in the same setting: to AGAATGAGGTTACCACAGATCAGGGAAACGCTTG belongs 1.98; to ACAGACAGGTGAGGAAGGTAACTCAGGCTATCAT, 0.108.
As for GATACAGGGTCAAGCCCAGAGTACGCGTATTGAT, the PBM binding z-score stood at 4.85.
On the same count and under the same terms, the result for CCTTACGGGTCAAGGCTATAGCACGGGTGGTACG reads 3.68; that for CCTAGTTGGTCAGTAGGTCACACACCGGATATGA, 2.76; that for AATCGGAGGACAAAGGTCAGAGCTACGCCAGTGA, 4.48.
CAAACTAGGTCAAGAGGACAAAGTCCGCTTCCCG showed a PBM binding z-score of 2.12.
The same measure, in the same setting: to CCTAGCAGGCCAGGGTCATTCAAGCATTTCGCTT belongs 3.29.
Sequence CCTCCTGGGCCAAGGTCATTGATCAGTCAAAGCA came in with a PBM binding z-score of 3.49.
ATCTCTGGGTAAAGTTCAGTGAAAGATCGATAGA came in with a PBM binding z-score of 1.55.
In the case of CTCGAAAGGTTGTGCTCAGGTGAGTATACCAAAC, the PBM binding z-score is 1.38.
Turning to ATCGAAAGGTCGTGAGGTGAGTATTCAGAAAGGC, the PBM binding z-score is 4.62.
Still for that read-out and setting: the result for AGAATGAGGTTACCAACGATCAGGGAAACGCTTG reads 2.01; that for TCATCTAGGTAAAAGGTGAAAGTCGGTGTGGTAA, 2.8.
Still for that read-out and setting: to TCTAGCAGGCCAGAGGGTCTCTCAAGAGGTACGG belongs -0.436; to CAAACTAGGTCACCGGAAGGTCACAGTCCGCATG, 7.62.
Same read-out and setting: the result for ATCTCTAGGAAAAAGTTCAGTGAATCCCGAGGAT reads 0.235; that for TCTAGTTGGTTAAAGGTCACACACTCGAAATGCG, 6.06.
Regarding CGTCGAAGGTCAAGGTCAGTGAAAGAGACTCGAA, the PBM binding z-score is 4.46.
CCGACTGGGGCAAGGTTACCAGAACGCACAGCCA came in with a PBM binding z-score of 0.58.
On the same count and under the same terms, the result for TCTTGTAGATCAAAGGTGAAGAAAGCCGAAGCCT reads 1.86.
Still for that read-out and setting: to ATATGTAGGTTAGCTGGGGTCATTCGGACTAGGC belongs 6.34; to TCTCGGAGGACTCGAAGGTCAGAGCTTTCCAGAG, 1.48.
The same measure, in the same setting: the result for CCGAGTAGGTGATGGGGCATTCAGGCAACGGTGA reads -0.226; that for TCGAGTAGGGTAGGGGCATTCAGAATGGCGTCGA, 0.405.
The sequence TCATATACGTAAAAGGTGAAAGTCGGTGTGGTAA gave a PBM binding z-score of 1.89.

The values above are taken from the supplement of paper PMC6555819.
